HT1080 IDH1KD tx – kills HT-1080 cells with IDH1 knockdown. HT-1080 IDH1 knockdown viability, ATP luminescence, 48 h. Potency, µM (doses to about 46.1 µM), hits mostly cytotoxic. actives 2% (n = 360,000). AID 686971
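CellTiter-Glo luminescence after 48 h compound exposure at 37 degrees C of IDH1-knockdown HT-1080 cells in 5% FBS RPMI. %Activity scaled between DMSO wells and cell-free media wells, with curves fitted and assigned curve classes.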
ALOX12 inh – blocks human arachidonate 12S-lipoxygenase | P18054 | purified 12hLO, xylenol orange hydroperoxide absorbance | Potency, µM (series often up to 108 µM), hits mostly inhibitors | actives 1.1% (n = 580,000)
Target sequence (P18054 whole entry, looked up): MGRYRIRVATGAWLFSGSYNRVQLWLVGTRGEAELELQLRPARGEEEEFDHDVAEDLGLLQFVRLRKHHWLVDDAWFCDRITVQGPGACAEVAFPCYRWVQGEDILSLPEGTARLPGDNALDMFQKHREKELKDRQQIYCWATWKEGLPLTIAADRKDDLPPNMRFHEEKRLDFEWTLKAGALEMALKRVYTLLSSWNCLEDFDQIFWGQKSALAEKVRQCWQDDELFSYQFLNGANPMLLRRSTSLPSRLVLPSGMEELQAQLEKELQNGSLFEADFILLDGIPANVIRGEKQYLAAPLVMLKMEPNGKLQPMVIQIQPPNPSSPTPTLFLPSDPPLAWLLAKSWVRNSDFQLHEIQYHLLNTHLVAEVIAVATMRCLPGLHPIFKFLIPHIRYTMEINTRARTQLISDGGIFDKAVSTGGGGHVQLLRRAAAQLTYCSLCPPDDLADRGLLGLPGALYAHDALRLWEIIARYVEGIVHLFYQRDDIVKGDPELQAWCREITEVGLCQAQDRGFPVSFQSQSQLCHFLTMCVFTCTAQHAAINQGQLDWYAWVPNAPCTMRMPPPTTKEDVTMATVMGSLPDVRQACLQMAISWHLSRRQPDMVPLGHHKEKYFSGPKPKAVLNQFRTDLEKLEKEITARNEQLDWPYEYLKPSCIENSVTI
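Purified human 12hLO at 150 nM in 25 mM Hepes, 0.01% Triton X-100, pH 7.0, preincubated 15 min at room temperature with compound. Reaction started with 40 uM arachidonic acid, 30 min at room temperature. Hydroperoxide measured by Fe-xylenol orange, 573/405 nm absorbance ratio.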
HT1080-NT tox – kills 2HG-producing HT-1080-NT fibrosarcoma cells; HT-1080-NT fibrosarcoma viability, CellTiter-Glo ATP luminescence, 48 h; actives 1.6% (n = 360,000); Potency, µM (series often up to 46.1 µM), usual class: cytotoxic; AID 686970;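 also: NT is the 2HG producing partner of a matched IDH1 knockdown line; nearly all actives have a fitted effect of over 55% in size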
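A 48-hour cytotoxicity screen used HT-1080-NT cells plated 2 hours before compound delivery. ATP-based CellTiter-Glo luminescence measured viability, normalized to DMSO and no-cell controls.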
DT40 TDP1 no CPT – qHTS for Inhibitors of human tyrosyl-DNA phosphodiesterase 1 (TDP1): qHTS in cells in absence of CPT. DT40 Tdp1-/- hTDP1 cells, no CPT, ATP luminescence, 48 h. Potency, µM (top dose mostly 46.2 µM), actives largely listed as inhibitors. actives 15% (n = 420,000). AID 686978, 2013; also: nearly all actives have a fitted effect of over 55% in size
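Readout: luminescence from CellTiter-Glo after 30 min in the dark at RT. Cells: DT40 Tdp1-/- with stable hTDP1, 400/well. Exposure: compounds alone, ≥48 hr, 37 °C.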
TDP1 cell CPT – DT40-hTDP1 cell growth loss with CPT. Potency, µM (titrated, usually from 46.2 µM), most hits filed as inhibitors. chicken DT40 Tdp1-/-;hTDP1 cells + 20 nM CPT, ATP luminescence, 48 h. actives 12% (n = 420,000). AID 686979; also: nearly all actives have a fitted effect of over 55% in size
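Chicken DT40 Tdp1-/- cells stably complemented with human TDP1 were seeded at 400 cells/well in medium containing 20 nM camptothecin, exposed to pin-transferred compounds, and grown at 37 °C for at least 48 hr. Viability was read as ATP luminescence.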
IL-1B inflam inh – blocks inflammasome-driven IL-1 beta release. THP-1 LPS/ATP IL-1B secretion, AlphaLISA, 16 h; hits give low values. activity change, % at 57.5 µM. actives 4.7% (n = 360,000). AID 743279; in the data active = activity change below about -50%; inconclusive = mostly about -30% to -49%
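Secreted IL-1B measured by AlphaLISA bead assay after 16 h compound exposure of THP-1 cells; compounds (final up to 57.5 uM) added 1 h before LPS (250 ng/mL) and ATP (1.25 mM) stimulation; lower signal means less secretion.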
A number is an active result; i = inactive; ? = inconclusive; nt = no result given; [ ] = dose if it differs, or a comment. The entries come from a sample that favours hits as a whole. Unless noted, calls follow the shape of the dose curve; as a rule, active = well fitted curve in the direction sought with a large enough effect; inconclusive = small, poorly fitted or top-dose-only effect, or another doubt; inactive = no such curve, though single readings can be large; an effect the other way counts as inactive or inconclusive.

SMILES	HT1080 IDH1KD tx	ALOX12 inh	HT1080-NT tox	DT40 TDP1 no CPT	TDP1 cell CPT	IL-1B inflam inh
O=C(Nc1ccc(O)c2c(=O)cc(-c3cccc(Cl)c3)oc12)c1ccc(F)cc1	i	i	i	13µM	?	i
CCN(CC)c1ccc(/C=N/NC(=S)NC)c(O)c1	i	?	i	0.52µM	0.73µM	i
NS(=O)(=O)c1cccc(NC(=O)c2cccs2)c1	i	i	i	?	21µM	i
COC1=C(Br)C(=O)c2ncccc2C1=O	8.2µM	25µM	i	0.58µM	0.52µM	i
Cc1ccc(-c2c(C#N)c(N)nc3c2CCCC3)cc1	nt	i	nt	nt	nt	nt
CCOC(=O)c1cnc2c(OC)cccc2c1N1CCN(c2ccccc2OC)CC1	i	i	i	13µM	?	-96.9
C/C(=N\Nc1ccc(C)c(Cl)c1)c1cccnc1	i	4.47µM	i	i	i	i
CN(C)CCNC(=O)c1cccc(-c2cnc3ccc(-c4cccc(F)c4)nn23)c1	nt	i	nt	nt	nt	nt
COc1ccc2[nH]cc(CCNc3ccnc(-c4ccc(N(C)C)cc4)n3)c2c1	nt	?	nt	0.92µM	1µM	nt
CC(C)(C)[C@@H]1COC(=O)[C@H](Cc2ccc(F)cc2)CC/C=C\C[C@@H](CC(=O)NCCO)C(=O)N1	i	i	i	?	?	i
CCOc1ccccc1CNC(=O)CSc1n[nH]c(-c2ccccc2Cl)n1	nt	i	nt	23µM	13µM	nt
Cc1cc(C)nc(NC(N)=NCCc2c[nH]c3ccccc23)n1	?	i	i	9.2µM	21µM	-95
COc1ccc(-c2cc(N3CCN(C(=O)c4ccc(C)nc4)CC3)n[nH]2)cc1	nt	i	nt	nt	nt	nt
Cc1ccc(NS(=O)(=O)c2cccc(C(=O)NC3CCN(Cc4ccccc4)CC3)c2)c(C)c1	?	i	?	?	9.2µM	?
CN(C(=O)COC(=O)c1ccc(C(C)(C)C)cc1)C1CCS(=O)(=O)C1 (stereo not given)	i	i	i	i	i	i
COc1ccc(C(=O)N2CCCC(c3nc(-c4cc(OC)c(OC)c(OC)c4)no3)C2)cc1 (stereo not given)	i	i	i	?	21µM	i
COc1ccc(-c2n[nH]c(=S)n2-c2ccc(Br)cc2)cc1OC	i	16µM	i	i	i	i
CCOC(=O)c1ccc(N2C(=O)Cc3ccccc3C2=O)cc1	i	i	i	?	?	i
CC1(CC(=O)Nc2ccccc2)NC(=S)N(c2ccccc2)N1 (stereo not given)	i	i	i	i	i	i
CC(=O)Oc1ccc(/C=C/C(=O)CC2OC(Oc3cc(OC(C)=O)c4c(c3)O[C@@H](c3ccc(OC(C)=O)cc3)CC4=O)C(OC(C)=O)C(OC(C)=O)C2OC(C)=O)cc1 (stereo not given in full)	nt	nt	nt	7.5µM	8.4µM	nt
O=C(CCC(=O)N1CCN(c2ccccn2)CC1)c1cccs1	i	i	i	i	?	i
CCc1ccc(OC2(C)CCN(Cc3ccc(SC)cc3)C2)cc1 (stereo not given)	?	i	?	?	?	i
CCc1ccccc1OC[C@@H](O)CN[C@H]1CCCc2ccccc21	?	?	?	6µM	16µM	?
O=[N+]([O-])c1ccc(C=NNc2ccc(S(=O)(=O)O)cc2)cc1	i	?	i	i	i	i
CC(=O)NCCNC(=O)Cc1c(C)[nH]c2ccc(F)cc12	nt	i	nt	nt	nt	nt
SMILES	HT1080 IDH1KD tx	ALOX12 inh	HT1080-NT tox	DT40 TDP1 no CPT	TDP1 cell CPT	IL-1B inflam inh
O=C(CSc1nnc(-c2c[nH]c3ccccc23)o1)N1c2ccccc2CCc2ccccc21	i[9.24 µM]	i	?	16µM	16µM	-68
C/C(=N\NC(=S)NCc1ccccc1)c1ccc(C(C)(C)C)cc1	?	35µM	i	23µM	18µM	i
COc1ccc(C(=O)N2CCCC(c3nc(-c4ccccc4)no3)CCNC(=O)CC2)cc1F (stereo not given)	nt	i	nt	nt	nt	nt
COc1ccc2[nH]cc(C(C(=O)O)N3CCC(C)CC3)c2c1 (stereo not given)	nt	i	nt	nt	nt	nt
COc1ccc(CNC(=O)Cn2c(=O)c3c(C)cc(C)nc3n(-c3ccccc3OC)c2=O)cc1	nt	i	nt	nt	nt	nt
C/C(=N\NC(=O)c1cccc(F)c1)c1ccc(Br)s1	5.62µM	i	11.2µM	7.08µM	5.62µM	i
Cc1cc(C)n2c(NC3CCCC3)c(-c3ccc(F)cc3)nc2n1	i	?	i	18.4µM	?	i
O=C(Nc1ccccc1N1CCCCC1)C1=COCCO1	i	i	i	12µM	?	i
CC1CCN(C(C)C(=O)Nc2ccc(S(=O)(=O)N3CCCC3)cc2)CC1 (stereo not given)	i	i	i	i	i	i
C#CCNC(=O)C1CCc2nnc(CNC(=O)c3ccc(Cl)cc3Cl)n21 (stereo not given)	nt	i[6.33 µM]	nt	nt	nt	nt
CCS(=O)(=O)N1CCCCCCNC(=O)[C@@H]2C[C@@H](C(=O)NCCc3c[nH]c4ccccc34)C[C@@H]21	nt	i	nt	nt	nt	nt
O=C(C1CCOCC1)N1CCCC(N2CCN(c3cccc(C(F)(F)F)c3)CC2)C1 (stereo not given)	i	i	i	i	i	i
Cc1cc(SC#N)cc(C)c1N	nt	i	nt	nt	nt	nt
C[C@H](O)[C@@H]1CN2CCc3c([nH]c4c(-c5ccc6c(c5)OCO6)cccc34)[C@@H]2C[C@@H]1N(C)C(=O)Nc1ccccc1	nt	i	nt	nt	nt	nt
COc1cc2nc(Cl)nc(NC3CCN(C)CC3)c2cc1OC	i	nt	i	?	11µM	nt
CCC(=O)Nc1nonc1-c1nc2ccccc2n1Cc1ccccc1	?	i	?	?	?	i
CCn1cnc2cc(NCc3ccc(N(C)C)cc3)ccc21	i	i	i	18µM	15µM	?
O=C1NCc2ccccc2CC12CCN(CC1CCOCC1)CC2	nt	i[6.33 µM]	nt	nt	nt	nt
COc1ccc(NC(=O)Nc2ccccc2C(N)=O)cc1	i	i	i	i	i	i
CC(C)NC(=O)CC[C@@H]1CNC(=O)[C@@H]2C[C@H](NC(=S)NCc3ccco3)CN12	nt	i	nt	nt	nt	nt
Cc1ccc(S(=O)(=O)Nc2ccc(-n3cnnn3)cc2)c(C)c1	i	?	i	?	?	i
CC(CC(=O)O)CC(=O)N1CCCCC1 (stereo not given)	nt	i	nt	nt	nt	nt
CC(=O)c1ccc(N2CCN(C(=O)CCc3ncc(-c4ccccc4)o3)CC2)c(F)c1	nt	i	nt	nt	nt	nt
CC(C)CCN1CCc2nc(C(=O)Nc3ccc(Cl)cc3)oc2CC1	nt	i	nt	nt	nt	nt

Bioassay records from PubChem BioAssay.
